Screening data deposited in PubChem by National Center for Advancing Translational Sciences (NCATS).
In the library only some 2.7% were active in any assay of this set; here they are far more common.
Nrf2 inh: blocks Nrf2 signaling | actives 2.1% (n = 360,000) | A549 ARE-Fluc reporter, luciferase luminescence, 18-24 h | Potency, µM (top dose mostly 46 µM), for the others: top-dose activity change, negative = inhibition, actives largely listed as inhibitors | AID 504444; note: potency is the fitted concentration of half-maximal effect; % is set by controls: 0 for no effect and ±100 for the full control effect; nearly all actives have a fitted effect of over 60% in size
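A549 ARE_Fluc cells (5000/well, 5% FBS OPTI-MEM) pre-incubated 2 h, then treated with compounds 18-24 h at 37C/5% CO2 in concentration-response. CellTiter-Fluor viability read first; BugLite luciferase luminescence after 15 min at room temperature gives Nrf2 activity.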
12-LOX inh: inhibitors of human 12S-lipoxygenase ALOX12; P18054; purified 12hLO, xylenol orange hydroperoxide absorbance; Potency, µM (highest dose often 108 µM), for inactives: at the highest dose activity change, negative = inhibition, actives largely listed as inhibitors; actives 1.1% (n = 580,000); AID 1671190; note: potency is the fitted concentration of half-maximal effect; % is set by controls: 0 for no effect and ±100 for the full control effect
Target sequence (P18054 whole entry, looked up): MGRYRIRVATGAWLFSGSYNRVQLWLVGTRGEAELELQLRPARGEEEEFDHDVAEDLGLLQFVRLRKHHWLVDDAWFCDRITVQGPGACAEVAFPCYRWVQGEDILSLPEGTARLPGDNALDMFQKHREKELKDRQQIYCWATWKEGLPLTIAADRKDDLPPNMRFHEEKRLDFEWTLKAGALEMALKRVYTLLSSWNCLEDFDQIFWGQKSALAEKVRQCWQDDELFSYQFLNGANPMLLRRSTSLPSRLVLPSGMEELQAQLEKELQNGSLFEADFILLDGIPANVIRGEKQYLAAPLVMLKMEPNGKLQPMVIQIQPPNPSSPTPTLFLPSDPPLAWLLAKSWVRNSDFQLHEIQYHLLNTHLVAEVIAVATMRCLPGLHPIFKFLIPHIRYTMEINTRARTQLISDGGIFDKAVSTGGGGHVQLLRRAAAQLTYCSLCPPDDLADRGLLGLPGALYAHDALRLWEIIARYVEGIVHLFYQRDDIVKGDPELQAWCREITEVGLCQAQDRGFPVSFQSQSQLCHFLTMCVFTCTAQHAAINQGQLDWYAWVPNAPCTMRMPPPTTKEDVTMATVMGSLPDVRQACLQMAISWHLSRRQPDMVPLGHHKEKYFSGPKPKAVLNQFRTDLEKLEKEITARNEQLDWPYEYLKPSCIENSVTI
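Purified human 12hLO (150 nM final) in 25 mM Hepes, 0.01% Triton X-100, pH 7.0 was preincubated 15 min at room temperature with compound. Then 40 uM arachidonic acid was added, 30 min. Hydroperoxide was read by Fe-XO absorbance ratio 573/405 nm.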
ERG-DNA inh: inhibitors of human ERG Ets domain-DNA interaction | P11308 | fluorescence polarization, His-ERG Ets domain / labelled DNA | Potency, µM (titrated, usually from 76.9 µM), for inactives: at the top dose FP activity, negative = inhibition, usual class: inhibitors | actives 0.028% (n = 370,000); active = well fitted inhibition curve with a large enough effect in the polarisation, with a control signal flat; inconclusive = small, poorly fitted or top-dose-only effect, or effect the other way, or a change in a side signal; inactive = no such curve, though single readings can be large or run the other way; the % refers to the polarisation;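 note: polarization taken with two DNA probes labelled with fluorescein and Texas red; potency is the fitted concentration of half-maximal effect; % of control where 0% means no effect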
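His-tagged ERG Ets domain (1 uM in the protein solution; 300mM KCl, 50mM Tris-HCl, 1mM EDTA, 1mM DTT, pH 7.5) received compound, then a probe mix of 5 nM fluorescein-DNA and 100nM Texas-615-DNA. Fluorescence polarization was read for both dyes.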
A549 viability: counter-screen for Nrf2 inhibitors: cytotoxicity in A549 cells. A549 ARE-Fluc cells, CellTiter-Fluor viability, 18-24 h. Potency, µM (top dose mostly 46 µM), for inactives: at the top dose activity change, negative = cytotoxicity, hits mostly inhibitors. actives 0.16% (n = 390,000); note: potency is the fitted concentration of half-maximal effect; % is set by controls: 0 for no effect and ±100 for the full control effect
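A549 ARE-Fluc cells in 5% FBS OPTI-MEM, 5000 cells/well, rested 2 h then exposed to compounds in concentration-response for 18-24 h at 37 °C. Viability by CellTiter-Fluor fluorescence (Ex 405/Em 525) after 30 min; luciferase luminescence (BugLite, 15 min, RT) read afterwards.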
Nrf2 ARE act: activators of Nrf2 (ARE) signaling; actives 0.31% (n = 410,000); AREc32 ARE-luciferase reporter (MCF7-derived line), luminescence, 24 h; Potency, µM (series often up to 46.1 µM), for the others: top-dose activation, most hits filed as activators; note: potency is the fitted concentration of half-maximal effect; % of control where 0% means no effect; nearly all actives have a fitted effect of over 65% in size
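ARE-driven firefly luciferase activity in AREc32 cells measured after a 24 hr compound exposure at 37 deg C, using Steady-Glo reagent and a 30 min room-temperature hold.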
LDHA inh: inhibitors of human lactate dehydrogenase A | P00338 | purified LDHA, NADH/diaphorase-resazurin fluorescence; hits give low values | activity change, % (values are at about 110 or 230 µM) | actives 0.15% (n = 480,000); in the data active = activity change below about -30%; inconclusive = mostly about -25% to -30%;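 note: plate controls were DMSO wells for no effect and wells without enzyme for full effect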
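Remaining NADH was detected by diaphorase (0.133 mg/mL) converting 37 µM resazurin to fluorescent resorufin, read at 0 and 20 minutes. The preceding 5-minute room-temperature reaction used 2 nM LDHA, 0.2 mM sodium pyruvate and 0.06 mM NADH at pH 7.4.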
* = called active by the depositor; ? = inconclusive; / = no result given; [ ] = another dose, or the depositor's remark. Unless noted, calls come from the whole dose curve; as a rule, active = well fitted curve in the direction sought with a large enough effect; inconclusive = small, poorly fitted or top-dose-only effect, or another doubt; inactive = no such curve, though single readings can be large; an effect the other way counts as inactive or inconclusive.

SMILES	Nrf2 inh	12-LOX inh	ERG-DNA inh	A549 viability	Nrf2 ARE act	LDHA inh
Cc1ccc([N+](=O)[O-])cc1S(=O)(=O)Nc1cccc(C#Cc2cccs2)c1	/	?	/	/	/	-10
N#CCC(=O)N/N=C/c1ccc(Sc2nc3ccccc3s2)o1	?	-4%	16%	-27%	?	-48*
CCOC(=O)c1c(C)nc2sc3c(=O)n(-c4ccc(C(C)=O)cc4)nnc3c2c1-c1ccc(Cl)cc1	18µM*	115%	6%	?	0%	-3
C/C(=C\c1ccccc1)C(=O)Nc1ccccc1C(C)C	/	8%	/	/	/	11
Cc1ccccc1C(=O)Nc1sc(C)c(C)c1C#N	/	?	/	/	/	0
CCOC(=O)c1ccccc1NS(=O)(=O)c1ccc(C)cc1	-30%	-1%	12%	-15%	-1%	1
N#CC1(NC(=O)COC(=O)c2nn(Cc3ccccc3)c(=O)c3ccccc23)CCCCC1	/	2%	/	/	/	3
CC(=O)N(C(C)=O)c1ncnc2c1c(-c1ccc(Cl)cc1)nn2C(C)(C)C	?	-12%	-5%	-20%	-1%	-48*
S=C(Nc1ccc(Nc2ccccc2)cc1)Nc1ccccn1	21µM*	5.6µM*	1%	?	3%	1
Cc1cccc(Nc2ccc3ccccc3c2)c1	/	?	/	/	/	16
COc1ccc(CNC(=O)c2cc(COc3c(F)cccc3F)on2)cc1OC	26µM*	4%	-5%	-15%	0%	-5
CCOC(=O)C1=C(C)NC(=S)NC1c1cc(C)sc1C (stereo not drawn)	-2%	?	6%	4%	0%	-8
C=C1N(S(=O)(=O)C(F)(F)F)CCC12CN(S(=O)(=O)c1ccc(C)cc1)c1ccccc12 (stereo not drawn)	/	0%	/	/	/	/
Cc1cc(OC(=O)c2ccccc2Cl)cc(=O)n1C	8.2µM*	23%	1%	3%	-2%	-3
COc1ccc2cc(C3CC(c4ccco4)=NN3S(C)(=O)=O)c(Cl)nc2c1 (stereo not drawn)	-2%	35µM*	11%	0%	5%	1
COc1cccc(C2C3=C(COC3=O)Nc3c2c(=O)n(C)c(=O)n3C)c1OC (stereo not drawn)	/	?	/	/	/	-2
CC(=O)c1cccc(S(=O)(=O)Nc2cccnc2)c1	-3%	8.9µM*	-8%	8%	1%	-6
O=C(COc1ccc2c3c(c(=O)oc2c1)CCC3)N1CCN(c2ccc(F)cc2)CC1	23µM*	21%	-1%	-3%	3%	-10
COc1ccc(C(=O)N2CCC3(CC2)N=C(c2ccc(Br)cc2)NO3)cc1	/	29%	/	/	/	/
Cc1ccc(OCc2cc(C(=O)N3CCCCCCC3)no2)cc1C	?	0%	-6%	0%	3%	2
CCOC(=O)c1ccc(NS(=O)(=O)c2ccc3c(c2)CCCN3C(C)=O)cc1	?	0%	-11%	-16%	0%	-3
O=S(=O)(Cc1ccc(F)cc1Cl)c1ccc2ccccc2c1	/	?	/	/	/	14
N#Cc1nc(Nc2cc(F)cc(F)c2)c2ncn(CCCN3CCCC3)c2n1	6%	/	/	2.1µM*	/	2
Cc1ccc2cc(CN(c3ccccc3)S(C)(=O)=O)c(=O)[nH]c2c1	/	-3%	/	/	/	8
C#CCOc1c(Br)cc(/C=C2/C(=O)ON=C2C)cc1OC	0%	5µM*	2%	2%	-1%	-11
CCOC(=O)c1ccc(NS(=O)(=O)c2ccc3c(c2)CCN3C(=O)CC)cc1	26µM*	-21%	-2%	1%	-1%	-2
O=C(c1ccc(Cl)cc1)N1CC2(CCN(Cc3ccc(Cl)cc3)C2)Cc2ccccc21 (stereo not drawn)	/	2µM*	/	/	/	/
O=C(Cc1n[nH]c(=O)c2ccccc12)OCC(=O)N1CCCC1=O	/	-11%	/	/	/	7
